Data as given in PubChem BioAssay AID720597 (Broad Institute, 2013).
Results with a measured potency or affinity are listed apart. The source made the active and inactive calls.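 How the source made its calls: active means fitted half-maximal dose no more than twice the top valid tested dose, for compounds that lower signal; inconclusive means fit invalid, or curve flat with activity between -70 and -30; inactive means potency past limit, curve flat within ±30, or signal increasing.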

What follows are compounds tested against NAD-dependent protein deacylase sirtuin-5, mitochondrial (Homo sapiens) (UniProt Q9NXA8) (assay: SIRT5 deacylase inhibitors, dose response, biochemical, fluorescence imaging, cherry-pick, set 6 (AID 720597;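 further: lower AMC signal can also come from blocking the trypsin step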)). Settings: Purified SirT5, succinyl-peptide-AMC/trypsin fluorescence; series mostly up to 15 µM.
Sequence of NAD-dependent protein deacylase sirtuin-5, mitochondrial (Homo sapiens) (Q9NXA8 whole entry, looked up): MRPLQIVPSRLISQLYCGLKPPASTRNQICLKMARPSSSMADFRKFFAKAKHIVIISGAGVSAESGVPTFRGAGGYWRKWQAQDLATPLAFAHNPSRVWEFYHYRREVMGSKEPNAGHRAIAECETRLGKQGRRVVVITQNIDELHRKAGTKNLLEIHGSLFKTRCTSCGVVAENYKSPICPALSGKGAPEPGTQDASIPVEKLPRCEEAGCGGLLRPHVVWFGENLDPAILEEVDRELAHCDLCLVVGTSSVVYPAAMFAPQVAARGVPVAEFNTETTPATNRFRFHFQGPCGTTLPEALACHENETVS

outcome, inactive:
C[C@@H]1CN([C@@H](C)CO)S(=O)(=O)c2ccc(C#Cc3cccc(F)c3)cc2O[C@H]1CN(C)S(=O)(=O)c1ccccc1F
COc1ccc(S(=O)(=O)N(C)C[C@@H]2Oc3cc(C#CC4CCCC4)ccc3S(=O)(=O)N([C@H](C)CO)C[C@H]2C)cc1
C[C@@H]1CCCCO[C@@H](CN(C)S(=O)(=O)c2ccc(F)cc2)[C@H](C)CN([C@@H](C)CO)C(=O)c2cc(NC(=O)Nc3ccc4c(c3)OCO4)ccc2O1
C[C@@H]1CN([C@@H](C)CO)C(=O)Cc2cc(NS(=O)(=O)c3ccc(Cl)cc3)ccc2O[C@@H]1CN(C)CC1CCCCC1
Cc1noc(C)c1NC(=O)Nc1cccc2c1O[C@H](CN(C)Cc1ccc(Oc3ccccc3)cc1)[C@H](C)CN([C@H](C)CO)C2=O
C[C@H]1CN([C@@H](C)CO)C(=O)c2cc(NC(=O)Cc3ccccc3)ccc2O[C@H]1CN(C)Cc1ccc(Oc2ccccc2)cc1
Cc1ccc(S(=O)(=O)Nc2ccc3c(c2)C(=O)N([C@H](C)CO)C[C@H](C)[C@H](CN(C)Cc2ccc(C(F)(F)F)cc2)OCCCC[C@H](C)O3)cc1
O=C(Nc1ccccc1F)N1C[C@@H]2N[C@H](C1)C2c1ccc(/C=C/c2ccccc2)cc1 (stereo not given in full)
CS(=O)(=O)N(CC(=O)NC1CCCCC1)c1cccc(F)c1
COc1cccc(NC(=O)N(C)C[C@@H]2OCc3cn(nn3)CCCC(=O)N([C@H](C)CO)C[C@H]2C)c1
Cc1ccc(S(=O)(=O)N(C)C[C@@H]2OCCCC[C@@H](C)Oc3ccc(NS(=O)(=O)c4ccc(Cl)cc4)cc3C(=O)N([C@H](C)CO)C[C@H]2C)cc1
O=C(CN1CCOCC1)N1CCCCN2[C@H](C1)[C@H](c1ccc(-c3ccccc3F)cc1)[C@@H]2CO
C[C@@H]1CN([C@@H](C)CO)C(=O)c2cc(C#CCN(C)C)cnc2O[C@H]1CN(C)Cc1ccncc1
C[C@H]1CN([C@@H](C)CO)S(=O)(=O)c2ccc(C#Cc3ccc(F)cc3)cc2O[C@@H]1CN(C)C(=O)NC1CCCCC1
C[C@@H]1CN([C@@H](C)CO)S(=O)(=O)c2ccc(C#CC3CC3)cc2O[C@@H]1CN(C)C(=O)c1cccc(F)c1
C[C@H](CO)N1C[C@H](C)[C@H](CN(C)Cc2ccc(-c3ccccc3)cc2)OCc2ccccc2-c2ccccc2C1=O
C[C@@H]1CN([C@H](C)CO)C(=O)c2cc(NS(=O)(=O)c3ccc(Cl)cc3)ccc2O[C@H]1CN(C)Cc1ccc2c(c1)OCO2
C[C@H](NC(=O)[C@@H]1[C@@H](CO)[C@@H]2Cn3c(cccc3=O)[C@H]1N2Cc1ccccc1)c1ccccc1
C[C@H]1CN([C@@H](C)CO)C(=O)c2cc(NC(=O)Cc3ccccc3)ccc2O[C@@H]1CN(C)Cc1ccc(Oc2ccccc2)cc1
O=C(c1cnccn1)N1CC(=O)N2[C@H](CO)[C@@H](c3ccc(C4=CCCCC4)cc3)[C@@H]2C1
COc1cccc(S(=O)(=O)N(C)C[C@H]2Oc3cc(C4=CCCC4)ccc3S(=O)(=O)N([C@@H](C)CO)C[C@@H]2C)c1
C[C@@H]1CN([C@@H](C)CO)C(=O)c2cc(NS(=O)(=O)c3cccs3)ccc2O[C@@H](C)CCCCO[C@@H]1CN(C)Cc1ccc(C(F)(F)F)cc1
C[C@@H]1CN([C@@H](C)CO)C(=O)c2cccc(NC(=O)c3nc4ccccc4s3)c2O[C@H]1CN(C)Cc1ccc(C(F)(F)F)cc1
Cc1noc(C)c1NC(=O)Nc1cccc2c1O[C@H](CN(C)Cc1ccc(Oc3ccccc3)cc1)[C@@H](C)CN([C@H](C)CO)C2=O
C[C@H](CO)N1C[C@H](C)[C@H](CN(C)CC2CCCCC2)Oc2ccc(NS(=O)(=O)c3ccc(Cl)cc3)cc2CC1=O
Cc1ccc(S(=O)(=O)N(C)C[C@H]2Oc3ccc(NC(=O)Cn4cnnn4)cc3CC(=O)N([C@@H](C)CO)C[C@H]2C)cc1
COc1ccc(NC(=O)N(C)C[C@@H]2Oc3cc(C#CCC(C)C)ccc3S(=O)(=O)N([C@H](C)CO)C[C@H]2C)cc1
C[C@H]1CN([C@@H](C)CO)C(=O)c2cc(C#CCC3CCCC3)cnc2O[C@H]1CN(C)C(=O)c1cnccn1
Cc1ccc(S(=O)(=O)N(C)C[C@H]2OCCCC[C@H](C)Oc3ccc(NS(=O)(=O)c4ccc(Cl)cc4)cc3C(=O)N([C@@H](C)CO)C[C@@H]2C)cc1
Cc1noc(C)c1NC(=O)N(C)C[C@@H]1OCCCC[C@H](C)Oc2ccc(NC(=O)Nc3ccc(F)cc3)cc2C(=O)N([C@@H](C)CO)C[C@@H]1C
COc1cccc(S(=O)(=O)N(C)C[C@H]2Oc3cc(C4=CCCCC4)ccc3S(=O)(=O)N([C@@H](C)CO)C[C@@H]2C)c1
COc1ccc(S(=O)(=O)Nc2ccc3c(c2)C(=O)N([C@H](C)CO)C[C@@H](C)[C@H](CN(C)Cc2ccc(C(F)(F)F)cc2)OCCCC[C@@H](C)O3)cc1
C[C@@H]1CN([C@H](C)CO)C(=O)c2cc(C#CCN(C)C)cnc2O[C@H]1CN(C)Cc1ccncc1
CCCC#Cc1ccc([C@@H]2[C@@H](CO)N3CCCCN(S(=O)(=O)Cc4ccccc4)C[C@@H]23)cc1
O=C(C[C@@H]1C[C@H]2c3cc(NC(=O)Nc4ccccc4F)ccc3O[C@H]2[C@H](CO)O1)NCC1CC1
C[C@H](CO)N1C[C@H](C)[C@@H](CN(C)C(=O)Nc2cc(F)ccc2F)Oc2cc(/C=C/c3ccccc3)ccc2S1(=O)=O
COc1ccc(S(=O)(=O)Nc2ccc3c(c2)CC(=O)N([C@@H](C)CO)C[C@@H](C)[C@H](CN(C)S(=O)(=O)c2ccc(C)cc2)O3)cc1
CO[C@H]1CC[C@@H]2CCOc3c(C#N)cccc3C(=O)N(C)C[C@H](C)C(=O)N(C)C[C@@H]1O2
C[C@H]1CCCCO[C@H](CN(C)Cc2ccc(C(F)(F)F)cc2)[C@@H](C)CN([C@@H](C)CO)C(=O)c2cc(NS(=O)(=O)c3ccc(Cl)cc3)ccc2O1
C[C@H]1CN([C@@H](C)CO)C(=O)Cc2cc(NC(=O)Nc3ccc(C(F)(F)F)cc3)ccc2O[C@H]1CN(C)Cc1ccc(C(=O)Nc2ccccc2N)cc1
